The list is not random: actives were taken first. Their share in the collection is about 3.2%.
LmPK inhibitor: LmPK (Leishmania mexicana) enzyme inhibition; Q27686; purified LmPK, Kinase-Glo ATP luminescence, 1 h; Potency, µM (titrated, usually from 57.5 µM), for the others: top-dose activity change, negative = inhibition, most hits filed as inhibitors; actives 0.37% (n = 290,000); AID 1721
Target sequence (Q27686 whole entry, looked up): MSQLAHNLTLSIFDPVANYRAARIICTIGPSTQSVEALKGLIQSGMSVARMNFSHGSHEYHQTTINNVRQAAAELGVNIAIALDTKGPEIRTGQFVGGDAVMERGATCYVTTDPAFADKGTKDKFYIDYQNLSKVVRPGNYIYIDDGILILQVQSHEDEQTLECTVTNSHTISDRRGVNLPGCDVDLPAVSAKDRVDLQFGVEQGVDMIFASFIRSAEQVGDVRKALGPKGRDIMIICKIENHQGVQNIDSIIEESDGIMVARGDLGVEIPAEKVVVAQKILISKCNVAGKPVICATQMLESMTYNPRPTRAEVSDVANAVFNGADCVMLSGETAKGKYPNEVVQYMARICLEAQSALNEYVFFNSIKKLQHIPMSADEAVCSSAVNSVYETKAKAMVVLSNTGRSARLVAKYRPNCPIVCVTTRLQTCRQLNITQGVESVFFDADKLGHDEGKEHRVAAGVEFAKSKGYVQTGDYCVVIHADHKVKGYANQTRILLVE
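qHTS format; LmPK 0.1 nM; substrates PEP 0.5 mM and ADP 0.1 mM. One-hour room-temperature incubation, then coupled luciferase luminescence; 0.5 nM enzyme wells mark activation.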
AMA1 RON2 block: disrupts binding of P. falciparum AMA1 to RON2; AlphaScreen AMA1-biotinylated RON2 peptide binding; Potency, µM (series often up to 58.2 µM), without a hit: top-dose activity change, negative = inhibition, usual class: inhibitors; actives 0.2% (n = 360,000); AID 720542;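 further: 0% = vehicle wells and -100% = peptide control; nearly all actives have a fitted effect of over 45% in size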
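AMA1 (3D7) with his tag at 25 nM final met compounds first, then biotinylated RON2 peptide at 25 nM; detection used donor plus acceptor beads, 10 µg/mL apiece, read by AlphaScreen after 30 min at room temperature.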
TbPYK inhibitor: inhibitors of Trypanosoma brucei pyruvate kinase. Q57TT1. TbPYK enzyme, Kinase-Glo Plus ATP luminescence, 45 min. Potency, µM (highest dose often 76.8 µM), without a hit: at the top dose activity, negative = inhibition, hits mostly inhibitors. actives 0.12% (n = 410,000); further: nearly all actives have a fitted effect of over 50% in size
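Screened from lowest to highest concentration, compounds were pinned into TbPYK/substrate mixtures, and ADP (130 uM final) was added. Plates sat at room temperature for 45 min prior to Kinase-Glo Plus detection by luminescence.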
Sm TGR block: S. mansoni TGR enzyme inhibition | Q962Y6 | purified TGR, DTNB reduction, TNB absorbance 405 nm | AID 485364 | actives 3% (n = 360,000) | Potency, µM (top dose mostly 114 µM), for inactives: top-dose activity change, negative = inhibition, actives largely listed as inhibitors; further: nearly all actives have a fitted effect of over 60% in size
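Kinetic colorimetric format: TGR-catalysed, NADPH-driven DTNB reduction monitored via TNB absorbance. Enzyme dispensed at 20 nM; compound exposure 15 min at room temperature before reaction start.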
RE007 growth inh: less growth of the S. pombe RE007 Vpr strain; S. pombe RE007 Vpr strain, BacTiter-Glo ATP luminescence, 24 h; Potency, µM (top dose mostly 92.2 µM), without a hit: top-dose activity change, negative = less growth, usual class: inhibitors; actives 0.21% (n = 360,000); active means well fitted falling curve with a large enough effect; inconclusive means small, poorly fitted or top-dose-only effect; inactive means no such curve, though single readings can be large or run the other way; further: nearly all actives have a fitted effect of over 50% in size
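Fission yeast strain RE007, carrying one chromosomally integrated HIV-1 vpr copy, was seeded at OD 0.01 in PMG+AL medium with 23 nL pinned compound. After 24 h at 30 °C and 99% humidity, viability was read by BacTiter-Glo luminescence.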
Numbers without * were called inactive; u = inconclusive; x = no result shown; [ ] = remark or other dose. Unless noted, the call rests on the fitted dose curve; in most records, active means well fitted curve in the direction sought with a large enough effect; inconclusive means small, poorly fitted or top-dose-only effect, or another doubt; inactive means no such curve, though single readings can be large; an effect the other way counts as inactive or inconclusive. Unless noted, on the % scale 0 is the no-effect control and ±100 the full control effect; potency means the concentration at half of the fitted maximal effect.

SMILES	LmPK inhibitor	AMA1 RON2 block	TbPYK inhibitor	Sm TGR block	RE007 growth inh
C=CCn1c(SCC(=O)NCCCC(=O)OCC)nc2scc(-c3ccco3)c2c1=O	9%	16%	-26%	11%	11%
C=CCN1C(=O)/C(=C/c2cccs2)C(=O)NC1=S	8%	2%	35µM*	10µM*	u
Cc1cc(-c2nc3ncccc3o2)ccc1NC(=O)c1ccc(Cl)cc1	x	x	-4%	89µM*	x
C#CCNC(=O)C1=C[C@H](C2CC2)C[C@H](OCCCCO)O1	1%	8%	0%	45µM*	4%
Fc1c(F)c(F)c(N/N=C/c2c[nH]c3ccccc23)c(F)c1F	-1%	2%	-12%	1%	16µM*
O=C(NC(=S)NC1CCCc2ccccc21)c1ccco1 (stereo not drawn)	1%	2%	5%	u	-18%
Cc1cc(C)cc(NC(=O)Cn2c(=O)n(Cc3ccco3)c(=O)c3oc4ccccc4c32)c1	x	x	-9%	2%	x
Cc1cc2nc(-c3ccc[nH]c3=O)[nH]c2cc1C	11µM*	51%	u	5%	7.1µM*
Cc1cc(C)n2nc(C(=O)Nc3ccc4c(c3)OCO4)nc2n1	-14%	-15%	-5%	1%	-4%
Cc1nn(Cc2ccccc2Cl)c(Cl)c1C(=O)O	2%	0%	4%	8%	4%
CCCCCC(=O)Nc1cccc(C2=NOC3(C2)C[C@H](C(N)=O)N(C(=O)COc2ccc(Cl)cc2)C3)c1 (stereo partly drawn)	3%	12%	3%	12%	4%
CCOc1ccccc1-c1noc(CSc2nnc(-c3ccccc3)n2-c2cccc(C)c2)n1	x	x	-6%	-1%	x
Cc1ccc(NC(=O)CSc2ccc(-c3ccco3)nn2)cc1	-3%	-7%	-15%	10µM*	13%
C=CCN1C(=O)c2ccc(C(=O)N(C)Cc3ccc(C)o3)cc2C1=O	x	81%	-15%	50µM*	-12%
CCOc1ccc(NC2C=CS(=O)(=O)C2)cc1 (stereo not drawn)	-1%	6%	-6%	28µM*	0%
COc1ccc(NC(=O)C2CC(=O)n3cnnc3S2)cc1 (stereo not drawn)	12%	13%	-23%	0.28µM*	u
COc1cccc(-c2nc(CS(=O)(=O)CC(=O)NCCc3ccccc3)c(C)o2)c1	6%	1%	2%	-28%	1%
Cc1cccc(Oc2ccc(NC(=O)CCC(=O)OCC(=O)c3ccc(Br)cc3)cc2)c1C	x	x	-5%	-7%	x
O=C(c1ccc(Cl)cc1)C1C2C(=O)N(c3ccccc3)C(=O)C2C2CCCN21 (stereo not drawn)	-2%	0%	0%	u	-1%
COCCN(C(=O)c1ccco1)c1nc(-c2ccccc2)cs1	13%	-18%	-3%	63µM*	34%
COc1ccc(CN2CCNCC2)cc1	7%	7%	-9%	50µM*	-4%
COc1cc(-c2nc(Cn3nnc(C(=O)Nc4ccccc4C)c3C)c(C)o2)cc(OC)c1OC	x	x	-10%	5%	x
O=C(C1=C(O)C(=O)N(CCN2CCOCC2)C1c1ccco1)c1cc2ccccc2o1 (stereo not drawn)	-1%	7%	1%	22µM*	3%
COC1=C(Nc2ccc(OC)cc2)C(=O)C(OC)=C(Nc2ccc(OC)cc2)C1=O	x	-2%	0%	x	-9%
COc1ccccc1NC(=O)CN(Cc1ccco1)C(=O)c1cc2ccccc2o1	-4%	x	x	22µM*	x
SMILES	LmPK inhibitor	AMA1 RON2 block	TbPYK inhibitor	Sm TGR block	RE007 growth inh
Cc1ccc(C)c(N2CCN(C(=O)c3ccc(CS(=O)Cc4ccc(Cl)cc4)o3)CC2)c1 (stereo not drawn)	4%	6%	0%	u	-1%
Cc1ccc(C(c2ccc(C)o2)c2cccc([N+](=O)[O-])c2O)o1	3%	u	-5%	u	1%
O=C(COC(=O)CSc1ccc(Br)cc1)NCc1ccco1	x	19%	-5%	-20%	3%
CCOc1ccc(OCC)c(NC(=O)C2C3C=CC(O3)C2C(=O)NCc2ccco2)c1 (stereo not drawn)	-1%	-8%	-17%	50µM*	6%
O=C(NCCc1ccccc1)/C(=C/c1ccco1)c1ccccc1	-2%	-24%	-25%	13µM*	-9%
CCCN(CCC)c1nn2c(=O)c(C(=O)NCc3cccc(OC)c3)cnc2s1	x	x	-7%	-13%	x
Cc1oc(S(=O)(=O)N2CCCCC2)cc1NC(=O)Nc1ccc(F)cc1	2%	-2%	3%	10µM*	0%
COc1cc(NC(=O)Cn2ccsc2=N)c(C)cc1[N+](=O)[O-]	2%	-5%	-6%	-33%	-3%
COCCCNC(=O)C1CCN(c2nc3ccc(C)cc3[nH]2)CC1	x	x	-4%[15.4 µM]	-2%	x
Nc1ccc2nc(-c3cccnc3)[nH]c2c1	-22%	-24%	1%	0%	-8%
COc1cc(/C=C/CN2CCN(Cc3ccc(C)o3)C(CCO)C2)ccc1O (stereo not drawn)	-1%	-5%	2%	13µM*	8%
CCc1ccc(CNC(=O)CCc2c(C)nn(-c3ccc(N4CCCCC4)nn3)c2C)cc1	x	x	0%	8%	x
CCCCS(=O)(=O)N1CN(S(=O)(=O)CCCC)C2NC(=O)NC21 (stereo not drawn)	4%	-5%	12%	35µM*	18%
COc1cc(OC)cc(-c2n[nH]c(=S)n2-c2cc(OC)ccc2OC)c1	3.5µM*	57%	u	-1%	-11%
CN(C)c1ccc(N=Nc2ccccc2C(=O)OCC(=O)N2CCCCCC2)cc1	1%	18µM*	1%	0%	-5%
CN(C)c1ccc(C(=O)/C=C/c2cccnc2)cc1	-1%	0%	3%	-30%	-12%
Cc1ccc(-c2nn(-c3ccccc3)cc2C=C2SC(=S)N(CCS(=O)(=O)O)C2=O)cc1	x	32µM*	1%	x	48%
Cc1ccc(CNC(=O)CSc2ccc(-c3ccco3)nn2)cc1	3%	-5%	-10%	u	-24%
CCN1CCN(C(c2ccc(SC)cc2)c2c(O)cc(C)n(Cc3ccco3)c2=O)CC1 (stereo not drawn)	x	x	5%	3.5µM*	x
c1ccc(CSc2nnc3c(n2)OC(c2ccco2)Nc2ccccc2-3)cc1 (stereo not drawn)	-3%	4%	2%	11µM*	u
Cc1ccc(-n2c(SCC(=O)Nc3ccc(C(=O)O)cc3)nnc2-c2ccncc2)cc1	3%	-5%	2%	-17%	1%
O=[N+]([O-])c1cc(Br)cc(C=Nc2ccc3c(c2)OCO3)c1O	1%	54%	-9%	18µM*	-18%
CCOC(=O)C1=C(CS(=O)(=O)c2c(C)cc(C)cc2C)NC(=O)NC1c1cccc(OC)c1 (stereo not drawn)	x	x	-3%	5%	x
Cc1ccccc1-n1c(Cc2cccs2)n[nH]c1=S	8.9µM*	4%	u	-25%	13%
